Assay [1] deals with human Adrenergic, Alpha 2c Receptor (Adra2C), ADRA2C (gene 152) (UniProt P18825). The experiment in a line: NVS_GPCR_hAdra2C: NovaScreen (NVS) G Protein-Coupled Receptor Assay for human Adrenergic, Alpha 2c Receptor (Adra2C) (AID 2283259). The essentials: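 Screened first in duplicate at 25 uM, with actives then run as concentration series. Membranes from Sf9 cells were exposed for 1 h, and displacement of radioligand was counted after filtration, using DMSO as baseline.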

Assay [2] concerns the target Muscarinic acetylcholine receptor M1 (Homo sapiens) (UniProt P11229). The experiment in a line: NVS_GPCR_hM1: NovaScreen (NVS) G Protein-Coupled Receptor Assay for human Muscarinic, M1 Receptor (AID 2283270). The essentials:
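Actives from a duplicate 25 uM single-point screen were retested in concentration series. Binding measured as displacement of a radioligand from CHO-derived receptor preparation, 1 h incubation, filtration and scintillation counting, analysed as signal loss against DMSO.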

Assay [3] concerns the target Type-1 angiotensin II receptor (Homo sapiens) (UniProt P30556). The experiment in a line: NVS_GPCR_hAT1: NovaScreen (NVS) G Protein-Coupled Receptor Assay for human Angiotensin II receptor type 1 (AT1) (AID 2283263). The essentials:
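Hits from a 25 uM duplicate screen (threshold e.g. 30% inhibition) were run in concentration-response with 50 uM top concentration. Displacement of specific radioligand from KAN-TS membrane preparations measured after 3 h by filter scintillation, DMSO as baseline.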

The target of assay [4] is human Endothelin Receptor Type A (ETA), EDNRA (gene 1909) (UniProt P25101). The experiment in a line: NVS_GPCR_hETA: NovaScreen (NVS) G Protein-Coupled Receptor Assay for human Endothelin Receptor Type A (ETA) (AID 2283265). An outline of the steps: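 Binding of radioligand to membrane protein extracted from SH-SY5Y cells was read by filtration and scintillation after 3 h. Compounds were screened at 25 uM in duplicate, with hits followed up in singleton concentration series to 50 uM.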

Assay [5] addresses human Dopamine Receptor D2 (DRD2), DRD2 (gene 1813) (UniProt P14416). The experiment in a line: NVS_GPCR_hDRD2s: NovaScreen (NVS) G Protein-Coupled Receptor Assay for human Dopamine Receptor D2 (DRD2) (AID 2283266). The essentials:
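Test compound (25 uM, duplicate in the primary screen; concentration series at follow-up) competed with radioligand for human DRD2 in CHO-derived membrane protein. Filter-based scintillation counting was done 1.5 hours after dosing, with loss of signal analysed against DMSO.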

Assay [6] concerns the target human Histamine 1 Receptor (H1), HRH1 (gene 3269) (UniProt P35367). The experiment in a line: NVS_GPCR_hH1: NovaScreen (NVS) G Protein-Coupled Receptor Assay for human Histamine 1 Receptor (H1) (AID 2283268). An outline of the steps:
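Filter-based scintillation detection of radioligand binding to human H1, 1 h incubation; chemicals screened in duplicate at 25 uM, then concentration-response; signal loss relative to DMSO taken as activity.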

Assay [7] has as its target Muscarinic acetylcholine receptor M2 (Homo sapiens) (UniProt P08172). The experiment in a line: NVS_GPCR_hM2: NovaScreen (NVS) G Protein-Coupled Receptor Assay for human Muscarinic, M2 Receptor (AID 2283273). An outline of the steps: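 Filter-based radiodetection read bound radioligand 1 h after dosing CHO-derived membrane protein. Single-concentration duplicates (25 uM) first, then concentration-response for actives; signal loss versus DMSO scored.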

In assay [8] the target is human Neurokinin, NK2 Receptor, TACR2 (gene 6865) (UniProt P21452). The experiment in a line: NVS_GPCR_hNK2: NovaScreen (NVS) G Protein-Coupled Receptor Assay for human Neurokinin, NK2 Receptor (AID 2283278).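 Also: actives reduce bound radioligand signal relative to DMSO baseline.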 The essentials: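 CHO-derived membrane protein, radioligand displacement, filter scintillation read at 4 h post-dose. Single-point 25 uM in duplicate, then concentration series for actives; DMSO as negative control.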

For assay [9], the target named is Beta-2 adrenergic receptor (Homo sapiens) (UniProt P07550). The experiment in a line: NVS_GPCR_hAdrb2: NovaScreen (NVS) G Protein-Coupled Receptor Assay for human Adrenergic, Beta 2 Receptor (Adrb2) (AID 2283261). The essentials: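 Compounds screened in duplicate at 25 uM, then actives in concentration series. Human beta-2 receptor from CHO material, cell-free; radioligand displacement after 1 h measured by filtration and scintillation against DMSO baseline.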

For assay [10], the target named is human Leukotriene B4 Receptor 1 (LTB4-BLT1), LTB4R (gene 1241) (UniProt Q15722). The experiment in a line: NVS_GPCR_hLTB4_BLT1: NovaScreen (NVS) G Protein-Coupled Receptor Assay for human Leukotriene B4 Receptor 1 (LTB4-BLT1) (AID 2283271). The essentials:
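Cell-free human neutrophil receptor preparation, 1 h exposure, radioligand binding read by filter scintillation counting. Single 25 uM duplicate screen, then concentration series topping at 50 uM; binding loss scored against DMSO baseline.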

Assay [11] addresses Muscarinic acetylcholine receptor M3 (Homo sapiens) (UniProt P20309). The experiment in a line: NVS_GPCR_hM3: NovaScreen (NVS) G Protein-Coupled Receptor Assay for human Muscarinic, M3 Receptor (AID 2283272). The essentials:
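Radioligand displacement binding on human M3 receptor in CHO-derived membranes, 1 h incubation, filter-based scintillation counting. Primary screen in duplicate at 25 uM; actives followed up in concentration series; loss of signal versus DMSO.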

Assay [12] deals with human Muscarinic, M4 Receptor, CHRM4 (gene 1132) (UniProt P08173). The experiment in a line: NVS_GPCR_hM4: NovaScreen (NVS) G Protein-Coupled Receptor Assay for human Muscarinic, M4 Receptor (AID 2283274). The essentials:
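Filter-based scintillation counting of radioligand bound to CHO-expressed human M4 preparations after 1 h; loss of signal fitted versus DMSO. Initial duplicate testing at 25 uM, concentration-response follow-up for actives.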

In assay [13] the target is human Neurotensin Receptor (NTS), NTSR1 (gene 4923) (UniProt P30989). The experiment in a line: NVS_GPCR_hNTS: NovaScreen (NVS) G Protein-Coupled Receptor Assay for human Neurotensin Receptor (NTS) (AID 2283279). An outline of the steps:
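Compounds competed with a radiolabelled ligand for binding to CHO-derived human neurotensin receptor; bound signal counted after filtration, 1 h. Screened first at a single concentration of 25 uM in duplicate, then concentration series to 50 uM maximum for actives.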

In assay [14] the target is D(1A) dopamine receptor (Homo sapiens) (UniProt P21728). The experiment in a line: NVS_GPCR_hDRD1: NovaScreen (NVS) G Protein-Coupled Receptor Assay for human Dopamine Receptor D1 (DRD1) (AID 2283269). An outline of the steps:
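Cell-free radioligand binding to human DRD1 from HEK293 membranes, read 1 h after dosing by filter-based scintillation counting. Loss of signal versus DMSO baseline marks displacement. Primary screen at 25 uM single concentration in duplicate; actives followed up in concentration series.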

The target of assay [15] is human Adrenergic, Beta 1 Receptor (Adrb1), ADRB1 (gene 153) (UniProt P08588). The experiment in a line: NVS_GPCR_hAdrb1: NovaScreen (NVS) G Protein-Coupled Receptor Assay for human Adrenergic, Beta 1 Receptor (Adrb1) (AID 2283258). An outline of the steps:
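Membranes/protein extracted from human neuroepithelioma cells, radioligand competition binding read by filtration and scintillation 2 h post-dose. Single 25 uM duplicate screen, then concentration-response follow-up; DMSO as negative control.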

Assay [16] concerns the target human Adrenergic, Beta 3 Receptor (Adrb3), ADRB3 (gene 155) (UniProt P13945). The experiment in a line: NVS_GPCR_hAdrb3: NovaScreen (NVS) G Protein-Coupled Receptor Assay for human Adrenergic, Beta 3 Receptor (Adrb3) (AID 2283262). The essentials:
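A cell-free filter binding assay read by scintillation counting, with displacement of a specific radioligand measured after 1 hour. The receptor source was SK-N-MC extracts (cells pretreated with isoproterenol and 8-bromo-cAMP). Compounds were first tested at 25 uM in duplicate and then in concentration series.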

Assay [17] has as its target Neuropeptide Y receptor type 2 (Homo sapiens) (UniProt P49146). The experiment in a line: NVS_GPCR_hNPY2: NovaScreen (NVS) G Protein-Coupled Receptor Assay for human Neuropeptide Receptor Y2 (NPY2) (AID 2283277). The essentials:
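Chemicals were first tested in duplicate at 25 uM, then actives in singleton concentration series to 50 uM. Tracer binding to SK-N-MC-derived protein measured cell-free after 1 h via filter scintillation; signal loss relative to DMSO.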

Several values for one entry are separate records, joined by “and”; a condition that tells them apart may be missing. Identical values can stand only once. Inconclusive results are not listed. Activity calls are given as the source filed them. The calls were made as follows: active = hit-call score of the fitted dose curve at least 0.9, where 1 is the maximum; inconclusive = response in the unintended direction; inactive = score below 0.9.

Sequence of Muscarinic acetylcholine receptor M2 (Homo sapiens) (P08172 whole entry, looked up): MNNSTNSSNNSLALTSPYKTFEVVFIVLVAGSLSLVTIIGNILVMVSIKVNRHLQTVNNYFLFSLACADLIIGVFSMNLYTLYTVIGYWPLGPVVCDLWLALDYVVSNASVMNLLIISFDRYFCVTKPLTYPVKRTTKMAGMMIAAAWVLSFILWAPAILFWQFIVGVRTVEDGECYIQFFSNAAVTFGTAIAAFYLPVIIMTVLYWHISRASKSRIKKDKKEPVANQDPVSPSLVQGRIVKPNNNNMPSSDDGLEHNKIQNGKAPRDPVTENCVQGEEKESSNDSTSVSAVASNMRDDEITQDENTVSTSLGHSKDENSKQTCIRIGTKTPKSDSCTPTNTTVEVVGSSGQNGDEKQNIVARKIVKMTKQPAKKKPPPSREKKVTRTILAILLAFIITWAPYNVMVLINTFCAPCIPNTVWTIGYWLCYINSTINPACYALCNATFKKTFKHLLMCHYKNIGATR
Sequence of Muscarinic acetylcholine receptor M1 (Homo sapiens) (P11229 whole entry, looked up): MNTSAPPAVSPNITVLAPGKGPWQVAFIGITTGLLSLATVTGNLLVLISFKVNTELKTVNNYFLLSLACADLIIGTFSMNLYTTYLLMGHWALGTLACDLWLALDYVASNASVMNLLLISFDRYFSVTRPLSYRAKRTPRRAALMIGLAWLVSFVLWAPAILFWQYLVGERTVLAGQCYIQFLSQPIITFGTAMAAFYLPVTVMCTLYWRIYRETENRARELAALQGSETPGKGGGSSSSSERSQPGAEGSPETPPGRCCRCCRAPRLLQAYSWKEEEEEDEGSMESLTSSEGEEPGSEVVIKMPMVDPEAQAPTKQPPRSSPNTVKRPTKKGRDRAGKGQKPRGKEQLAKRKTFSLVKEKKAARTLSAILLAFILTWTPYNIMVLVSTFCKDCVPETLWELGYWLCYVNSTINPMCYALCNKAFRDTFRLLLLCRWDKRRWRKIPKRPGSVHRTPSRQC
Sequence of Beta-2 adrenergic receptor (Homo sapiens) (P07550 whole entry, looked up): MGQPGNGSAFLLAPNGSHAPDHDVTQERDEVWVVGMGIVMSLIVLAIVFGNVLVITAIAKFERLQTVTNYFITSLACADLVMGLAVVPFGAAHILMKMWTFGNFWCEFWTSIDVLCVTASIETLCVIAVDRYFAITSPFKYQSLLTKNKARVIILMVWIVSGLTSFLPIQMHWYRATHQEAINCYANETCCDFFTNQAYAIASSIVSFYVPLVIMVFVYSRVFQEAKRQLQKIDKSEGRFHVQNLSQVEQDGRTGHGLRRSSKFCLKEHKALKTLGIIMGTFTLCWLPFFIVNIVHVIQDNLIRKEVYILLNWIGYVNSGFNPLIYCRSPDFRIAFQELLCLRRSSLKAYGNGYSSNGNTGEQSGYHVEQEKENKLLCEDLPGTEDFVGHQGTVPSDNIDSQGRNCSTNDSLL
Sequence of human Adrenergic, Alpha 2c Receptor (Adra2C), ADRA2C (gene 152) (P18825 whole entry, looked up): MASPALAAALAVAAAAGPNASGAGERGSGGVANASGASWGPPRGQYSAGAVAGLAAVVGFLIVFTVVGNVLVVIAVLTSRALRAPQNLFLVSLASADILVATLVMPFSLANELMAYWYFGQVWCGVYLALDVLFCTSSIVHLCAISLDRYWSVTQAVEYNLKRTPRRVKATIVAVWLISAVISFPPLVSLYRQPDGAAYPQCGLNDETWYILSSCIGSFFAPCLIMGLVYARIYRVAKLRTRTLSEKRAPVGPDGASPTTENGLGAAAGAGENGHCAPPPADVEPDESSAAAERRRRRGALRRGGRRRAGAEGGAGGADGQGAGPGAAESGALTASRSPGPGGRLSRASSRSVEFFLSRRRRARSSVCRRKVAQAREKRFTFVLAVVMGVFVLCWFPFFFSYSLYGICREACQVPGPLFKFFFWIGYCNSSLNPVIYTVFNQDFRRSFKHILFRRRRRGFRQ
Sequence of human Neurokinin, NK2 Receptor, TACR2 (gene 6865) (P21452 whole entry, looked up): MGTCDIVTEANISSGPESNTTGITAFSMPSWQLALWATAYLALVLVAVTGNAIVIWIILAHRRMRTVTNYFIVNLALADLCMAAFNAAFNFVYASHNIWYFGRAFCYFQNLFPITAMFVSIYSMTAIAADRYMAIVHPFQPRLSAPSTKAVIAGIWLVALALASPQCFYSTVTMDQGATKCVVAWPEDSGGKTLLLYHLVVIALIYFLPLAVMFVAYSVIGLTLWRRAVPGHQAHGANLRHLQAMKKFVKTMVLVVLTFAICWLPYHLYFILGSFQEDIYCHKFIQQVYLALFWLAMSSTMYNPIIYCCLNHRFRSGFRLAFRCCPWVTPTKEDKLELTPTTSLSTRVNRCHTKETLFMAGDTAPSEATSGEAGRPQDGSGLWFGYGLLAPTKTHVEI
Sequence of human Histamine 1 Receptor (H1), HRH1 (gene 3269) (P35367 whole entry, looked up): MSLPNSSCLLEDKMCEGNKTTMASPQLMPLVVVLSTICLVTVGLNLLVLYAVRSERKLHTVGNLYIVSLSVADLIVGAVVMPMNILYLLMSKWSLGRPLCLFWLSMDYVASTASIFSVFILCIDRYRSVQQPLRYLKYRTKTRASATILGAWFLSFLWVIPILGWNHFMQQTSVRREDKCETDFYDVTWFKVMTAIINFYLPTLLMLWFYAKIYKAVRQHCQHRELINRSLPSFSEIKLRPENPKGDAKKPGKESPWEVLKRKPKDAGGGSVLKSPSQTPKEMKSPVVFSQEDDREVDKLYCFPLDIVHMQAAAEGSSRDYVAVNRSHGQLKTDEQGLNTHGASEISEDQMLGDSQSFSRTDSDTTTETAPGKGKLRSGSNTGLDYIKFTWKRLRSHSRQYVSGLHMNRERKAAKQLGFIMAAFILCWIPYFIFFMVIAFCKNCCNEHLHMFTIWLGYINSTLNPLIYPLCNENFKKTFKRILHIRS
Sequence of Muscarinic acetylcholine receptor M3 (Homo sapiens) (P20309 whole entry, looked up): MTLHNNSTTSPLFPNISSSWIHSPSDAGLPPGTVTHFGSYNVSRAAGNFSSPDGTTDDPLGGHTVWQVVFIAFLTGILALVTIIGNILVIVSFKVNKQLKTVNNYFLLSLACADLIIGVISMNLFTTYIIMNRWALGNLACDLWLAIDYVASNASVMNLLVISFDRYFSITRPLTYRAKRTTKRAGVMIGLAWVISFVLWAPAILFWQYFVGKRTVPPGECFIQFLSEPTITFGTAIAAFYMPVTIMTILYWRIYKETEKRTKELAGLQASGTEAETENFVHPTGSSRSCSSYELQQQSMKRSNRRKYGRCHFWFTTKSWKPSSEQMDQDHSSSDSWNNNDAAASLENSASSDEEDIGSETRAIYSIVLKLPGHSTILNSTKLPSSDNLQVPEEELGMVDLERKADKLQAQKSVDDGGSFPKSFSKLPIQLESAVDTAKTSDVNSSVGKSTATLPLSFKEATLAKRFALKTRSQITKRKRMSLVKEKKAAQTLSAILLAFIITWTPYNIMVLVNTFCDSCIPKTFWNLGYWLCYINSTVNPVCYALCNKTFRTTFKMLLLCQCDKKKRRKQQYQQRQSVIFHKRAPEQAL
Sequence of Type-1 angiotensin II receptor (Homo sapiens) (P30556 whole entry, looked up): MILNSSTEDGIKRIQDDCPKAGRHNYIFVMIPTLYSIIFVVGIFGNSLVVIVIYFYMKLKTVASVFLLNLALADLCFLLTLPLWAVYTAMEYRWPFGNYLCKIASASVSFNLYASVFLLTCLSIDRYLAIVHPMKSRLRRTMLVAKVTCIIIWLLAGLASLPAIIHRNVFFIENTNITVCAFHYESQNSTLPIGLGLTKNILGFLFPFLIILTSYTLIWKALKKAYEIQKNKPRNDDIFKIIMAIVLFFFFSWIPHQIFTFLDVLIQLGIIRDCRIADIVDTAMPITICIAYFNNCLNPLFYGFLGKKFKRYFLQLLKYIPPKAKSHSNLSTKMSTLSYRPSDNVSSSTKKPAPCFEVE
Sequence of human Leukotriene B4 Receptor 1 (LTB4-BLT1), LTB4R (gene 1241) (Q15722 whole entry, looked up): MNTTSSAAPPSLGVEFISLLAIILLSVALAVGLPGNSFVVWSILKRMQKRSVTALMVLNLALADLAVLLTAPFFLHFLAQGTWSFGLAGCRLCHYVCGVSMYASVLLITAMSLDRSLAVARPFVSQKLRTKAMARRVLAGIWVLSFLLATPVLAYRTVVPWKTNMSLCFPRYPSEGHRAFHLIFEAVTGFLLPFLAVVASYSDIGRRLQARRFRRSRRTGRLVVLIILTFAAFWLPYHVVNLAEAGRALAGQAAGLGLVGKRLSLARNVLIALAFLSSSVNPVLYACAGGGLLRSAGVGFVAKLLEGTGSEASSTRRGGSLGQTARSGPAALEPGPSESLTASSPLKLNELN
Sequence of D(1A) dopamine receptor (Homo sapiens) (P21728 whole entry, looked up): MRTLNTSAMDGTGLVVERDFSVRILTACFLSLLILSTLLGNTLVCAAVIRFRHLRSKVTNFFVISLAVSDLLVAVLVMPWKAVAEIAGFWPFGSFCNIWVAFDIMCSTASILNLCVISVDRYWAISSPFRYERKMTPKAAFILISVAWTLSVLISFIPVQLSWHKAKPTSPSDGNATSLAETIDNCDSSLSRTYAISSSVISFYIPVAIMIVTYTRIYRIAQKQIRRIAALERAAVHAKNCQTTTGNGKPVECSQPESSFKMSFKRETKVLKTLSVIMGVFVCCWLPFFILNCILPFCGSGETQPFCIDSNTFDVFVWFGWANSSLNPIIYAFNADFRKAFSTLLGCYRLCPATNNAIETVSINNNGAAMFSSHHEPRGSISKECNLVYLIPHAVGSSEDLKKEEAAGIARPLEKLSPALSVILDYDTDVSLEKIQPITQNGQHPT
Sequence of human Dopamine Receptor D2 (DRD2), DRD2 (gene 1813) (P14416 whole entry, looked up): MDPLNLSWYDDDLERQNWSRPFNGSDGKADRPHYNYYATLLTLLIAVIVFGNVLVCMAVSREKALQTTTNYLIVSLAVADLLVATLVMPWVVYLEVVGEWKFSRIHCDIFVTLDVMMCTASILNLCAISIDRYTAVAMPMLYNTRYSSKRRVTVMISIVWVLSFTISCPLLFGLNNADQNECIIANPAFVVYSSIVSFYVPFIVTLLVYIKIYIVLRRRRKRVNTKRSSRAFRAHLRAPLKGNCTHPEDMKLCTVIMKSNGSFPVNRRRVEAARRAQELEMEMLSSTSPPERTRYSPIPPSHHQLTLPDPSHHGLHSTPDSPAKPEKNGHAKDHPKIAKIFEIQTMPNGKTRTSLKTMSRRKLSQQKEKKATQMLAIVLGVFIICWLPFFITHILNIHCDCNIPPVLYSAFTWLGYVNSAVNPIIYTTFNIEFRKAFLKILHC

With `CCOC(=O)C(C)Oc1ccc(Oc2nc3ccc(Cl)cc3o2)cc1` (stereo not given), the compound was called inactive in assay [1]. For the same compound, in [2], the AC50 is 17.2 µM (active).
Regarding `S=C(S)NCCNC(=S)S.[Mn+2].[S-]C([S-])=NCCN=C([S-])[S-].[Zn+2]`, the compound was called inactive in assay [3], in [4], in assay [5], in [6] and in assay [7]. The half-maximal activity concentration (AC50) in assay [8] was 117 nM (active) and 135 nM (active) and 170 nM (active).
Turning to `CCOC(=O)COc1cc(-n2ncc(C(F)(F)F)c(C)c2=O)c(F)cc1Cl`, the compound was called inactive in assay [6].
As for `COCCO`, in assay [3], the compound was called inactive.
Regarding `CC(C)(C)[C@@H](O)[C@@H](Cc1ccc(Cl)cc1)n1cncn1`, the result in assay [8] was inactive.
For the compound `CCCOC(=O)NCCCN(C)C`, the compound was classed as inactive in assay [7].
Regarding `CC(=O)S[C@@H]1CC2=CC(=O)CC[C@]2(C)[C@H]2CC[C@@]3(C)[C@@H](CC[C@@]34CCC(=O)O4)[C@H]12`, the compound was called inactive in [8].
As to `C=CCOC(Cn1ccnc1)c1ccc(Cl)cc1Cl` (stereo not given), the outcome in [9] and in [10] was inactive. The AC50 is 5.47 µM (active) in assay [2], 5.02 µM (active) in assay [11], 2.67 µM (active) in assay [7] and 5.37 µM (active) in assay [12].
In the case of `N[C@@H](Cc1cc(I)c(Oc2ccc(O)c(I)c2)c(I)c1)C(=O)O`, the result in assay [8] was inactive.
For the compound `CCCCOC(=O)C(C)Oc1ccc(Oc2ccc(C(F)(F)F)cn2)cc1` (stereo not given), in [2], the AC50 was 12.1 µM (active).
Regarding `CCOC(=O)C(C)Oc1ccc(Oc2cnc3cc(Cl)ccc3n2)cc1` (stereo not given), the compound was called inactive in assay [1].
In the case of `CCNc1nc(N)nc(Cl)n1`, the outcome in assay [6] was inactive.
For the compound `c1ccc2[nH]c(-c3cscn3)nc2c1`, the compound was classed as inactive in assay [13].
With `CCCCC(CC)CN1C(=O)C2C3C=CC(C3)C2C1=O` (stereo not given), the compound was classed as inactive in assay [9] and in assay [7]. Also, the AC50 in assay [11] was 8.81 µM (active).
For the compound `CC1(C)C(C=C(Cl)Cl)C1C(=O)OCc1cccc(Oc2ccccc2)c1` (stereo not given), in assay [14], the compound was classed as inactive.
Regarding `CC(C)(c1ccc(O)cc1)c1ccc(O)cc1`, the result in assay [15], in assay [1], in [9], in assay [16], in assay [14] and in [10] was inactive. In assay [17], the result was inactive.

These data come from PubChem BioAssay (EPA / NIEHS).
